Bioassay records as filed in PubChem.
Compounds with a hit are over-represented: about 4.1% of the library has one in this group of screens.
hgDAF-12 ag: activates the H. glycines DAF-12 receptor ligand-binding domain; activation, % at 6.8 µM; 1.8% of 370,000 active; HEK293 GAL4-hgDAF12 UAS-luciferase reporter, agonist luminescence; normalized to butyrate control; AID 687014;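 active means activation above a cutoff set at the mean of all screened compounds plus 3 SD, cut at about 10% in these data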;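 further: 0% = DMSO wells and 100% = sodium butyrate wells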
hcDAF12 agonist: activates DAF-12 receptor from parasite H. contortus; 1.4% of 370,000 active; HEK293 hcDAF-12 lit1-tk-luc reporter, luminescence; 0% DMSO, 100% Δ7-dafachronic acid; activation, % at 6.8 µM;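 active means activation above the mean of all tested compounds plus 3 SD, cut at about 5.5% in these data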;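 further: 100% = response to 3 µM Δ7-dafachronic acid high control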
DAX1 inh-1: inhibits human nuclear receptor DAX1. 0.99% of 340,000 active. inhibition, % at 6.75 µM. HEK293 Gal4-DAX1 luciferase reporter, luminescence;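 active means inhibition above the mean over all tested compounds plus 3 SD, cut at about 4.2% in these data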;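 further: 0% = DAX1-transfected cells with DMSO and 100% = empty-vector control cells with DMSO; inhibition shows as a rise in luminescence from relieved DAX1 repression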
Target sequence (P51843 207-470 limits assumed): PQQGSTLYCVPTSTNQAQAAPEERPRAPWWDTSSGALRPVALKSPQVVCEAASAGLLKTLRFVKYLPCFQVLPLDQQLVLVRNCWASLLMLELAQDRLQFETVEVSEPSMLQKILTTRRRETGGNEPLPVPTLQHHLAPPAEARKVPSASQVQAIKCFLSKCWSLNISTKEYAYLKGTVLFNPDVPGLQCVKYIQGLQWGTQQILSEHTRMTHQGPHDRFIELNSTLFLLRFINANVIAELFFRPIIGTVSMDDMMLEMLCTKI
ssDAF-12 act: S. stercoralis DAF-12 activation, primary screen; HEK293 ssDAF-12/GRIP1 lit1-tk-luc reporter, luminescence; % of 3 µM dafachronic acid response; activation, % at 6.8 µM; 1% of 370,000 active; AID 652126;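 active means activation above the mean over all tested compounds plus 3 SD, cut at about 0.9% in these data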;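 further: 0% = DMSO-only wells and 100% = 3 µM delta7-dafachronic acid wells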
DAX1 inh-2: blocks DAX1 repression of SF-1 activated StAR promoter | HEK293T StAR-luciferase reporter, SF-1/DAX-1 repression relief | inhibition, % at 6.8 µM | 1.1% of 370,000 active;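 active means inhibition above the mean over all tested compounds plus 3 SD, cut at about 3.6% in these data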;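 further: 0% = DAX-1 cells with DMSO and 100% = cells lacking DAX-1 with DMSO; higher inhibition means more luminescence from relief of DAX-1 repression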
Active calls of the source: *.

For COC(=O)[C@H]1Cc2c([nH]c3ccccc23)[C@H](c2ccccc2)N1 the results were hgDAF-12 ag 0, hcDAF12 agonist 6.4*, DAX1 inh-1 1, ssDAF-12 act 0 and DAX1 inh-2 0.
C/C(=N\NC(=O)C1CCCC1)c1ccc(Cl)c(Cl)c1 was read as hgDAF-12 ag 2, hcDAF12 agonist 2, DAX1 inh-1 1, ssDAF-12 act -1 and DAX1 inh-2 1.
`O=C(COC(=O)C1CCN(S(=O)(=O)c2cc([N+](=O)[O-])ccc2Cl)CC1)Nc1ncc(Cl)cc1Cl` gave hgDAF-12 ag -2, hcDAF12 agonist 2, DAX1 inh-1 0, ssDAF-12 act 0 and DAX1 inh-2 0.
Screening Cn1c(=O)c2[nH]c(SCC(=O)NCCc3cccc(F)c3)nc2n(C)c1=O returned hgDAF-12 ag -1, hcDAF12 agonist -1, ssDAF-12 act -1 and DAX1 inh-2 0.
Screening CCOC(=O)c1c2ccccc2[n+]([O-])n1CCO returned hgDAF-12 ag 2, hcDAF12 agonist 1, DAX1 inh-1 1, ssDAF-12 act -1 and DAX1 inh-2 0.
For Cn1cnc(S(=O)(=O)Nc2ccc(OC(F)(F)F)cc2)c1 the results were hgDAF-12 ag 2, hcDAF12 agonist 1, DAX1 inh-1 5.5*, ssDAF-12 act -1 and DAX1 inh-2 0.
`O=C(Cn1cc(COc2c(F)c(F)c(Br)c(F)c2F)nn1)c1ccc(O)cc1` gave hgDAF-12 ag -1, hcDAF12 agonist -2, DAX1 inh-1 -1, ssDAF-12 act 0 and DAX1 inh-2 -1.
Screening CC(=O)Oc1ccc2occ(C(=O)c3ccccc3)c2c1 returned hgDAF-12 ag 9, hcDAF12 agonist 4, ssDAF-12 act 0 and DAX1 inh-2 1.
C=CCN1C(=O)[C@H](CC(=O)NCc2cccs2)[C@@]2(C(=O)OCC)CCCC=C12 was read as hgDAF-12 ag -1, hcDAF12 agonist -1, ssDAF-12 act -1 and DAX1 inh-2 0.
C[C@H]1C2CC(OC(=O)Nc3cccc(Cl)c3)C(C2)[C@H]2CCCCN21 (some centres undefined) was read as hgDAF-12 ag 3, hcDAF12 agonist -2, ssDAF-12 act 0 and DAX1 inh-2 0.
For COC(=O)c1cnc(SCc2ccc(Cl)cc2)n1C the results were hgDAF-12 ag 6, hcDAF12 agonist 0, DAX1 inh-1 0, ssDAF-12 act -1 and DAX1 inh-2 0.
COc1ccc(OC)c(CN2C(=O)COc3ccccc3C2c2nnnn2C2CCCC2)c1 (centres undefined) was read as hgDAF-12 ag 5, hcDAF12 agonist -1, ssDAF-12 act -1 and DAX1 inh-2 -2.
Screening CC(C)C(NC(=O)C12CC3CC(CC(C3)C1)C2)C(=O)N/N=C/C1=C(N2CCOCC2)C(=C\c2cccc([N+](=O)[O-])c2)/CC1 (centres undefined) returned hgDAF-12 ag 1, hcDAF12 agonist 0, DAX1 inh-1 0, ssDAF-12 act -1 and DAX1 inh-2 -1.
Screening COc1ccc2cc3c(N)c(C(=O)N4CCCC4)sc3nc2c1 returned hgDAF-12 ag 4, hcDAF12 agonist -1, ssDAF-12 act -1 and DAX1 inh-2 0.
`CCOC(=O)c1cccc(NC(=O)c2cc3ccccc3o2)c1` gave hgDAF-12 ag 11*, hcDAF12 agonist 1, DAX1 inh-1 -3, ssDAF-12 act -1 and DAX1 inh-2 2.
COc1cc(C(C)=O)ccc1OCc1cc(C(=O)N(C)CCC2CCCCO2)no1 (centres undefined) was read as hgDAF-12 ag 10, hcDAF12 agonist 4, DAX1 inh-1 2, ssDAF-12 act 1.1* and DAX1 inh-2 1.
For C#CCNC(=O)CSCc1nc(-c2ccc(OCC)cc2)oc1C the results were hgDAF-12 ag 3, hcDAF12 agonist -3 and ssDAF-12 act -2.
`COc1ccc(C(CNC(=O)c2ccc(S(=O)(=O)Nc3ccccc3OC)cc2)N2CCCC2)cc1` (centres undefined) gave hgDAF-12 ag 2, hcDAF12 agonist 1, DAX1 inh-1 1, ssDAF-12 act -1 and DAX1 inh-2 4.2*.
C[C@H](CO)N1C[C@H](C)[C@@H](CN(C)C(=O)Nc2cccc(Oc3ccccn3)c2)OCc2cn(nn2)CCCC1=O was read as hgDAF-12 ag 1, hcDAF12 agonist -1, ssDAF-12 act -1 and DAX1 inh-2 2.
Screening COc1ccc(C2C(C(=O)Nc3ccc(Cl)c(Cl)c3)CCC(=O)N2c2ccc(OC)cc2)cc1 (centres undefined) returned hgDAF-12 ag -1, hcDAF12 agonist 0, ssDAF-12 act 0 and DAX1 inh-2 0.
For Cc1ccn(C(C)CC(=O)N2CCc3ccccc32)n1 (centres undefined) the results were hgDAF-12 ag 3, hcDAF12 agonist 6.2*, DAX1 inh-1 0, ssDAF-12 act 0 and DAX1 inh-2 1.
For NNC(=O)Cn1nnc(-c2ccc(C(F)(F)F)cc2)n1 the results were hgDAF-12 ag 2, hcDAF12 agonist 1, ssDAF-12 act 0.9* and DAX1 inh-2 0.
COC(=O)[C@H](CC(C)C)N1Cc2nnn(Cc3ccc(C)cc3)c2-c2cc(F)ccc2S1(=O)=O was read as hgDAF-12 ag -2, hcDAF12 agonist -1, ssDAF-12 act -1 and DAX1 inh-2 0.
For O=C(CN1C(=O)NC2(CCc3ccccc32)C1=O)Nc1ccccc1C(F)(F)F (centres undefined) the results were hgDAF-12 ag -1, hcDAF12 agonist 1, DAX1 inh-1 0, ssDAF-12 act 1 and DAX1 inh-2 1.
Screening N#Cc1ccccc1NC(=O)c1ccc2c(c1)OCCO2 returned hgDAF-12 ag 8, hcDAF12 agonist 0, DAX1 inh-1 1, ssDAF-12 act 0 and DAX1 inh-2 1.
COc1ccccc1NC(=O)CCC(=O)N/N=C(/C)c1ccc(C)cc1 was read as hgDAF-12 ag -1, hcDAF12 agonist 1, DAX1 inh-1 8.4*, ssDAF-12 act -1 and DAX1 inh-2 0.
Screening CN(C)c1ccc(-c2nc3cc(N)ccc3o2)cc1 returned hgDAF-12 ag 11*, hcDAF12 agonist 5.8*, DAX1 inh-1 -5, ssDAF-12 act 1 and DAX1 inh-2 1.
For Cc1ccccc1NC(=O)c1cnn(-c2ccccc2)c1C the results were hgDAF-12 ag 12*, hcDAF12 agonist 1, DAX1 inh-1 4, ssDAF-12 act 1 and DAX1 inh-2 1.
`Cc1cc(NC(=O)c2cc(-c3ccc(O)cc3)on2)no1` gave hgDAF-12 ag 11*, hcDAF12 agonist 2, DAX1 inh-1 3, ssDAF-12 act -1 and DAX1 inh-2 2.
Screening NC(=O)CSc1nnc(-c2ccc(O)cc2)n1Cc1ccco1 returned hgDAF-12 ag 0, hcDAF12 agonist 0, DAX1 inh-1 9.2*, ssDAF-12 act -1 and DAX1 inh-2 0.
For COC(=O)c1cc(NC(=O)c2cccs2)ccc1N1CCOCC1 the results were hgDAF-12 ag 0, hcDAF12 agonist -2, DAX1 inh-1 1, ssDAF-12 act -2 and DAX1 inh-2 -1.
CC(C)CNS(=O)(=O)c1ccc(Br)cc1N1CCC[C@@H]1CO was read as hgDAF-12 ag -1, hcDAF12 agonist -1, DAX1 inh-1 0, ssDAF-12 act -1 and DAX1 inh-2 -2.
